Laboratory results: PubChem BioAssay AID1159580 (chemical genetic matrix, 2015)
Values joined by “and” are separate entries in the source; they are usually repeats but may differ in a detail not shown here. Equal values may be shown once. The campaign covered roughly 5,500 compounds. About 2,000 (36%) were called active. About 18% were inconclusive and are not listed. Rule as the data show it: active = normalized growth mostly below about 0.91 (no sharp cut-off); inconclusive = no clear call, values can overlap the other calls; inactive = mostly above about 0.92. Some of the results follow.

Assay: chemical genetic growth profiling, strain panel (AID 1159580);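 also: tested at 20 µM; growth read once vehicle control cultures reached saturation at 30 °C; 1 = growth at the plate median or of vehicle wells; lower values mean less growth of the strain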
Settings: S. cerevisiae deletion strains, growth OD

Measured: normalized growth

Oc1c(Br)cc(Br)c2cccnc12
active: locus YAL013W, strain DEP1, active compounds read low 0.0586 | locus YAL021C, strain ccr4, active compounds read low 0.0663 | locus YAL026C, strain drs2, active compounds read low 0.0631 | locus YAL030W, strain snc1, active compounds read low 0.055 | locus YBL061C, strain skt5, active compounds read low 0.0586 | locus YBR009C, strain hhf1, active compounds read low 0.0623 | locus YBR021W, strain FUR4, active compounds read low 0.0949 | locus YBR023C, strain chs3, active compounds read low 0.0634 | locus YBR171W, strain sec66, active compounds read low 0.0756 | locus YBR229C, strain ROT2, active compounds read low 0.0506 | locus YBR231C, strain swc5, active compounds read low 0.0629 | locus YBR279W, strain paf1, active compounds read low 0.0612 | locus YCL011C, strain gbp2, active compounds read low 0.0575 | locus YCL016C, strain dcc1, active compounds read low 0.0701 | locus YCL029C, strain bik1, active compounds read low 0.07 | locus YCL061C, strain MRC1, active compounds read low 0.0647 | locus YCL069W, strain vba3, active compounds read low 0.0645 | locus YCR088W, strain abp1, active compounds read low 0.0595 | locus YDL005C, strain med2, active compounds read low 0.0726 | locus YDL035C, strain GPR1, active compounds read low 0.0512 | locus YDL040C, strain nat1, active compounds read low 0.0563 | locus YDL074C, strain BRE1, active compounds read low 0.0885 | locus YDL101C, strain DUN1, active compounds read low 0.0585 | locus YDL134C, strain PPH21, active compounds read low 0.0526 | locus YDL185W, strain tfp1, active compounds read low 0.0677 | locus YDL192W, strain arf1, active compounds read low 0.0671 | locus YDR001C, strain nth1, active compounds read low 0.0572 | locus YDR069C, strain doa4, active compounds read low 0.0693 | locus YDR101C, strain arx1, active compounds read low 0.0674 | locus YDR137W, strain rgp1, active compounds read low 0.107 | locus YDR150W, strain NUM1, active compounds read low 0.0621 | locus YDR159W, strain sac3, active compounds read low 0.0892 | locus YDR162C, strain NBP2, active compounds read low 0.0492 | locus YDR195W, strain ref2 0.126 | locus YDR297W, strain sur2, active compounds read low 0.0575 | locus YDR318W, strain mcm21, active compounds read low 0.071 | locus YDR334W, strain swr1, active compounds read low 0.0608 | locus YDR335W, strain msn5, active compounds read low 0.0583 | locus YDR388W, active compounds read low 0.0637 | locus YDR392W, strain spt3, active compounds read low 0.0808 | locus YDR502C, strain sam2, active compounds read low 0.0753 | locus YEL003W, strain gim4, active compounds read low 0.0546 | locus YEL037C, strain rad23, active compounds read low 0.0573 | locus YEL061C, strain CIN8 (second series), active compounds read low 0.145 | locus YEL061C, strain CIN8, active compounds read low 0.05 | locus YER015W, strain faa2, active compounds read low 0.0595 | locus YER016W, strain bim1, active compounds read low 0.0608 | locus YER110C, active compounds read low 0.0879 | locus YER111C, strain swi4, active compounds read low 0.0694 | locus YER155C, strain BEM2 (second series), active compounds read low 0.0894 | locus YER155C, strain BEM2, active compounds read low 0.0691 | locus YER167W, strain BCK2, active compounds read low 0.0561 | locus YFR010W, strain ubp6, active compounds read low 0.0731 | locus YGL078C, strain dbp3, active compounds read low 0.0674 | locus YGL086W, strain mad1, active compounds read low 0.0628 | locus YGL167C, strain pmr1, active compounds read low 0.079 | locus YGL173C, strain kem1, active compounds read low 0.0675 | locus YGL227W, strain vid30, active compounds read low 0.0683 | locus YGL240W, strain doc1, active compounds read low 0.0807 | locus YGL248W, strain PDE1, active compounds read low 0.0474 | locus YGL253W, strain hxk2, active compounds read low 0.0544 | locus YGR078C, strain PAC10, active compounds read low 0.0525 | locus YGR135W, strain pre9, active compounds read low 0.0723 | locus YGR229C, strain SMI1, active compounds read low 0.0593 | locus YGR252W, strain gcn5, active compounds read low 0.146 | locus YHR013C, strain ard1, active compounds read low 0.115 | locus YHR027C, strain rpn1, active compounds read low 0.0627 | locus YHR030C, strain SLT2, active compounds read low 0.0528 and 0.107 | locus YHR079C, strain IRE1 (second series), active compounds read low 0.0637 | locus YHR079C, strain IRE1, active compounds read low 0.113 | locus YHR094C, strain hxt1, active compounds read low 0.0678 | locus YHR129C, strain ARP1, active compounds read low 0.059 | locus YHR142W, strain chs7, active compounds read low 0.0809 | locus YHR200W, strain rpn10, active compounds read low 0.0663 | locus YIL066C, strain RNR3, active compounds read low 0.051 | locus YIL073C, strain SPO22, active compounds read low 0.15 | locus YIL125W, strain kgd1, active compounds read low 0.0707 | locus YIR030C, strain dcg1, active compounds read low 0.0676 | locus YJL092W, strain hpr5, active compounds read low 0.0584 | locus YJL095W, strain BCK1 (second series), active compounds read low 0.0568 | locus YJL095W, strain BCK1, active compounds read low 0.0606 and 0.106 | locus YJL115W, strain asf1, active compounds read low 0.072 | locus YJL129C, strain trk1, active compounds read low 0.0904 | locus YJL134W, strain LCB3, active compounds read low 0.0513 | locus YJL154C, strain vps35, active compounds read low 0.0576 | locus YJL164C, strain tpk1, active compounds read low 0.0622 | locus YJL166W, strain qcr8, active compounds read low 0.0631 | locus YJL168C, strain set2, active compounds read low 0.0664 | locus YJL187C, strain SWE1 (second series), active compounds read low 0.0507 | locus YJR043C, strain POL32, active compounds read low 0.0636 | locus YJR066W, strain TOR1, active compounds read low -4.7e-05
